HSF-1 act = HSF-1 activators, primary screen, NIH3T3-HGL cells, MG132 stress, luminescence, single point | activation, % at 9 µM | NIH3T3-HGL HSF-1 luciferase reporter, 8 h; 100% = twice DMSO control signal | 300,000 tested, 1.7% active;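 active = mean replicate activation of at least 50% with a set share of replicates each reaching 50%; inconclusive = only one of those two conditions met; inactive = mean below 50% and too few replicates reaching it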;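 note: 0% = median of the neutral control wells and 100% = twice that signal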
HSP90 refold inh = HSP90 inhibitors, primary screen, cell lysate, luminescence; Heat shock protein HSP 90 (rabbit reticulocyte lysate; luciferase refolding); Rabbit reticulocyte lysate, luciferase refolding luminescence, 3 h; inhibition, % at 5.6 µM; 290,000 tested, 0.91% active; AID 1789, 2009;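 active = inhibition above the screen-wide mean plus 3 SD, computed separately per campaign, cut at about 16% in these data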;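 note: 0% = DMSO wells and 100% = 60 µM geldanamycin wells; inhibitors lower the luminescence because luciferase stays unfolded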
pCIP destab = p/CIP-EGFP fusion destabilizers, primary screen, fluorescence, F442A cells; Q05BA5; 16 h; decrease of EGFP signal, % at 10 µM; 290,000 tested, 0.01% active; AID 1984, 2009;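 active = EGFP signal decrease of at least 30% at 10 µM or well 3 SD below plate mean, unless failing retest; inactive = the rest, including hits failing retest or dose response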
Hsp70 act = Hsp70 transcriptional activators, primary screen, cell-based, HeLa, Hsp70 promoter luciferase, luminescence, 10 µM | AID 1203, 2008 | HeLa Hsp70 promoter luciferase reporter; scaled: vehicle 0, proteasome-inhibitor control 100% | 200,000 tested, 0.04% active | activation, % at 10 µM;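 active = activation above the mean across all tested compounds plus 3 SD, cutoff set per campaign, cut at about 5.5% in these data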;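 note: 100% = MG132 at 30 µM as the positive control and 0% = DMSO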
NALP1 yeast inh = NALP1 inflammasome inhibitors in reconstituted yeast, colorimetric, S. cerevisiae, triplicate retest; 280,000 tested, 0.61% active; S. cerevisiae NALP1/ASC/caspase-1 growth, X-gal OD620, 72 h; inhibition, % at 10 µM; in the data active = inhibition mostly above about 24%, no sharp cut-off; inactive = mostly below about 32%
HSF1 inhib = HSF1 inhibitors in luciferase reporter cells, primary screen, cell-based, NIH3T3, luminescence; NIH3T3-HGL HSE-luciferase, MG132-induced, luminescence 8 h; stronger effect = lower value; activity change, negative = inhibition, % at 7.5 µM (by protocol); 300,000 tested, 0.77% active;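 active = more than half of replicate wells show activity change below -50%, luminescence cut by over half; inconclusive = some wells, but at most half, below -50%; inactive = no replicate well below -50%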;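 note: luciferase reports HSF-1 transcriptional activity via heat shock element; 0% = median of DMSO wells and -100% = zero luminescence signal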
Numbers without * were called inactive; ? = inconclusive; · = no result shown. Hits are enriched below; roughly 3.8% of the tested compounds scored in any of these assays.

SMILES	HSF-1 act	HSP90 refold inh	pCIP destab	Hsp70 act	NALP1 yeast inh	HSF1 inhib
Cc1ccc(NC(=O)c2nc(S(=O)(=O)Cc3ccccc3)ncc2Cl)cc1	-96	-1	-23	·	-12	-95*
Nn1c(SCc2ccccc2)nnc1-c1ccco1	-74	-1	3	0	·	-68*
O=C(Nc1nnc(C2CC2)s1)C1Cc2ccccc2CN1S(=O)(=O)c1cccs1 (configuration not stated)	37	1	2	0	-5	20
COCCNC(=O)C(OC(=O)c1nsc(Cl)c1Cl)C(C)C (configuration not stated)	-1	0	-4	0	-13	-4
COc1ccc(S(=O)(=O)NCC2CCCN(Cc3ccc(C)o3)C2)cc1 (configuration not stated)	-64	-2	-14	0	33*	?
Cc1ccc(OCC(O)CN2CCN(c3ccccc3)CC2)cc1 (configuration not stated)	5	1	-10	0	6	-4
Cc1cccc(N=Nc2c(C)c(C#N)c(O)[nH]c2=O)c1	54*	2	-8	0	5	21
CNC(=S)N1N=C(c2ccc(C)cc2)CC1c1ccc(Br)cc1 (configuration not stated)	18	3	8	0	7	6
CCCn1c(SCc2ccccc2)nc2c1c(=O)[nH]c(=O)n2C	26	-1	-19	0	-3	6
COCCCNCCOc1ccc(C)cc1[N+](=O)[O-]	59*	1	-8	0	20	44
O=S(=O)(Nc1cccc2ccccc12)c1ccccc1	61*	-3	3	·	-41	52
CN(C)C(=S)Oc1ccccc1-c1ccccc1OC(=S)N(C)C	6	-6	-7	·	2	-5
NC(=O)C(C(=O)/C=C/c1ccc(Cl)cc1)=C1SCCS1	210*	-3	2	·	·	120
CCN(CC)CCN(C)Cc1nc(C(c2ccccc2)c2ccccc2)no1	54*	-1	1	·	24	15
COc1ccc(C2COC(=O)C2=N)c(NC(=O)c2ccc(Cl)cc2)c1 (configuration not stated)	27	-5	2	0	30	14
COc1ccc(OC)c(S(=O)(=O)Nc2ccccc2C(F)(F)F)c1	-4	2	-5	0	-6	-1
CCCCN(C)C(=O)CCC(=O)Nc1ccc2nc(N3CCN(C)CC3)cc(C)c2c1	-76	1	4	0	12	-70*
Cn1c(O)c(N=NC(=O)c2ccco2)c2ccccc21	44	7	1	0	36*	32
CC(C)C(=O)N1CCN(c2ccccc2NC(=O)c2ccc([N+](=O)[O-])o2)CC1	80*	7	-16	·	7	41
Cc1ccc(-c2cc(N)n(-c3ccc(F)cc3)n2)cc1	12	-2	-2	0	29*	-5
O=C(Nc1ccc(Br)cn1)c1ccc(Br)s1	70*	5	4	·	-4	37
COc1ccc(-c2nnn(Cc3ccccc3F)n2)cc1	35	-2	12	0	12	23
C[C@H](NC(=O)[C@@H]1Cc2ccccc2CN1)C(=O)Nc1ccc2c(c1)OCCO2	1	2	-7	·	16	-7
COc1ccc(C(=O)Cn2c(=N)n(C)c3ccccc32)cc1	34	-2	8	·	24	21
CCc1nnc(NC(=O)C2Cc3ccccc3CN2S(=O)(=O)c2ccc(C)cc2)s1 (configuration not stated)	58*	-3	-10	0	-2	25
Cc1cccc2sc(N(CCCN(C)C)C(=O)c3ccc4ncsc4c3)nc12	-9	17*	0	·	8	-13
CC(C)CCN1CCN(CC(c2ccccc2)c2ccccc2)CC1CCO (configuration not stated)	·	2	-9	0	18	·
Cc1ccc(N=Nc2ccc(O)c3ncccc23)cc1	123*	4	-16	0	33	124
COCC(C)NC(=O)/C(=C/c1ccccc1)c1ccccc1 (configuration not stated)	60*	-2	-15	0	-7	21

Source: PubChem
